Source: the supplement of paper PMC6992640
± gives the standard deviation of the averaged measurements.

How the values were obtained:
Experiment in all cases: cell viability (% of vehicle); higher = less cytotoxic
Conditions in all cases: 10 µM; 72 h
HCI01 = test system: HCI01 (cells of a triple-negative basal-like breast cancer xenograft)
HCI03 = test system: HCI03 (cells of an ER-positive luminal breast cancer xenograft)
HCI09 = test system: HCI09 (cells of a triple-negative luminal androgen receptor type breast cancer xenograft)
HCI11 = test system: HCI11 (cells of an ER-positive luminal breast cancer xenograft)
HCI13 = test system: HCI13 (cells of an ER-positive luminal breast cancer xenograft)
HCI16 = test system: HCI16 (cells of a triple-negative basal-like breast cancer xenograft)
UCD52 = test system: UCD52 (cells of a triple-negative basal-like breast cancer xenograft)
WHIM2 = test system: WHIM2 (cells of a triple-negative basal-like breast cancer xenograft)
WHIM30 = test system: WHIM30 (cells of a triple-negative basal-like breast cancer xenograft)
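Note: PDX cells carrying CMV promoter-driven luciferase, viability read as total photon flux per second by IVIS imaging following D-luciferin, vehicle control 0.1% DMSO.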

SMILES	cell viability (HCI01)	cell viability (HCI03)	cell viability (HCI09)	cell viability (HCI11)	cell viability (HCI13)	cell viability (HCI16)	cell viability (UCD52)	cell viability (WHIM2)	cell viability (WHIM30)
CNCCC(Oc1ccccc1C)c1ccccc1.Cl (stereo unspecified) [Atomoxetine HCl]	119 ± 8.9	145	111 ± 11	108	105 ± 3.7	130	85 ± 3.7	88.7 ± 17	180 ± 28
C=CC1=C(C(=O)O)N2C(=O)C(NC(=O)C(=NO)c3csc(N)n3)C2SC1 (stereo unspecified) [Cefdinir]	96.2 ± 11	138	107 ± 6.3	120	130 ± 4.8	121	96.6 ± 12	98.1 ± 22	114 ± 8
Oc1c(Br)cc(Br)c2cccnc12 [Broxyquinoline]	81.5 ± 50	89.1	25.5 ± 7.7	98.1	34.3 ± 4.1	122	72.8 ± 42	146 ± 60	98 ± 4.2
COc1ccc2[nH]cc(CCNC(C)=O)c2c1 [Melatonin]	112 ± 10	134	106 ± 2.2	97.8	108 ± 3.3	109	127 ± 5.4	121 ± 26	158 ± 17
Cc1c(N(C)C)c(=O)n(-c2ccccc2)n1C [Amidopyrine]	99.1 ± 16	118	94.5 ± 19	93.2	76.33 ± 0.62	97.5	97.8 ± 7.1	117 ± 37	122 ± 8.5
COc1ccc(-c2nc3ccc(C4=NNC(=O)CC4C)cc3[nH]2)cc1 (stereo unspecified) [Pimobendan]	134 ± 7.2	132	129 ± 48	132	146 ± 11	121	119 ± 5.9	168.4 ± 1.3	119 ± 7
CC(C)C(=O)Nc1ccc([N+](=O)[O-])c(C(F)(F)F)c1 [Flutamide]	136 ± 7.3	139	71.8 ± 8	125	97.9 ± 8.4	78.4	78.9 ± 5.1	112 ± 33	116 ± 6.6
Cc1ccc(-c2cc(C(F)(F)F)nn2-c2ccc(S(N)(=O)=O)cc2)cc1 [Celecoxib]	139 ± 24	110	94.7 ± 7.4	94.4	94 ± 2.9	112	70.1 ± 3.8	93.3 ± 12	100.5 ± 1
NC(N)=Nc1nc(CSCCC(N)=NS(N)(=O)=O)cs1 [Famotidine]	120 ± 16	127	103 ± 8.7	98.9	149 ± 20	98.6	78.5 ± 6.2	85.9 ± 6.1	165 ± 4.1
CC1CCOC2Cn3cc(C(=O)NCc4ccc(F)cc4F)c(=O)c(O)c3C(=O)N12 (stereo unspecified)	133 ± 25	110	139 ± 35	137	74.39 ± 0.7	124	139 ± 20	120 ± 15	176 ± 20
NC(=O)NO [Hydroxyurea]	62.8 ± 36	111	89.2 ± 7.3	90	113 ± 11	110	78.7 ± 4.1	96.5 ± 31	125 ± 3.9
CN1CCN(c2c(F)cc3c(=O)c(C(=O)O)cn4c3c2OCN4C)CC1 [Marbofloxacin]	99.12 ± 0.67	99.3	69.9 ± 9	138	129 ± 17	114	136 ± 18	75.5 ± 2.6	148 ± 30
COc1ccc(C2CNC(=O)C2)cc1OC1CCCC1 (stereo not drawn) [S- (+)-Rolipram]	144 ± 9	152	94.4 ± 32	121	144 ± 31	136	99.5 ± 11	117.8 ± 0.47	134 ± 9.9
CC(C[N+](C)(C)C)OC(N)=O.[Cl-] (stereo unspecified) [Bethanechol chloride]	86.3 ± 5.2	88	90.8 ± 12	82.5	104 ± 14	101	100 ± 5.9	105 ± 6.2	79.4 ± 1.9
CCCCOc1cc(C(=O)NCCN(CC)CC)c2ccccc2n1 [Dibucaine]	94.3 ± 30	158	95.5 ± 9.9	93.9	135 ± 2	135	81.16 ± 0.71	95.1 ± 14	89.012 ± 0.00099
CNCC(O)c1cccc(O)c1.Cl (stereo unspecified) [Phenylephrine HCl]	110 ± 2.1	126	103 ± 22	105	78 ± 4.8	97.2	87.5 ± 4.1	86.1 ± 7.8	109 ± 7.6
COc1cc(C2c3cc4c(cc3C(OC3OC5COC(C)OC5C(O)C3O)C3COC(=O)C23)OCO4)cc(OC)c1O (stereo unspecified) [Etoposide]	103 ± 7.8	94.2	90 ± 4.5	89.4	84 ± 3	69.7	120 ± 4.3	91.8 ± 6	95.3 ± 21
CC(CCC(=O)O)C1CCC2C3C(O)CC4CC(O)CCC4(C)C3CCC12C (stereo unspecified) [Chenodeoxycholic Acid]	114 ± 38	104	66 ± 10	103	41.5 ± 4.3	102	97.13 ± 0.54	115 ± 23	146 ± 3.2
CCC1=CC2CN(C1)Cc1c([nH]c3ccccc13)C(C(=O)OC)(c1cc3c(cc1OC)N(C)C1C(O)(C(=O)OC)C(OC(C)=O)C4(CC)C=CCN5CCC31C54)C2.O=C(O)C(O)C(O)C(=O)O.O=C(O)C(O)C(O)C(=O)O (stereo unspecified) [Vinorelbine ditartrate]	106 ± 17	112	65.2 ± 5.9	109	39 ± 7.7	122	55.7 ± 4	57.2 ± 2.2	95.5 ± 16
